The list is not random: actives were taken first. Their share in the collection is about 7.7%.
Giardia FBPA inh = Giardia lamblia aldolase inhibition. Potency, µM (series often up to 59.6 µM), inactives show top-dose activity, negative = inhibition, hits mostly inhibitors. AID 2451. 0.71% of 290,000 active. purified Giardia FBPA; further: potency means the concentration at half of the fitted maximal effect; nearly all actives have a fitted effect of over 55% in size
Target sequence (A8B2U2 whole entry, looked up): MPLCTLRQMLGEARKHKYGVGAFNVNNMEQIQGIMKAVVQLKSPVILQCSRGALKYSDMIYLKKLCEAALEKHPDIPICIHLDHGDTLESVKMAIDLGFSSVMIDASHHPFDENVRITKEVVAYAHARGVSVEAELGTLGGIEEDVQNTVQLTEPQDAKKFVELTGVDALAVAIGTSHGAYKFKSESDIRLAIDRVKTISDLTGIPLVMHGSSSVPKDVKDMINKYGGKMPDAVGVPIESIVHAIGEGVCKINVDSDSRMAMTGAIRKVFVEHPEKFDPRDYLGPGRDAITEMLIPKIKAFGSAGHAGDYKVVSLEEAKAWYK
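Giardia FBPA (40 nM reagent) was preincubated 10 min at RT with compound (up to 57.5 uM final), then substrate plus GAPDH/TPI/NAD/arsenate coupling system with diaphorase/resazurin was added; resorufin fluorescence (525/598 nm) was read after 20 min.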
Sm TGR block = blocks Schistosoma mansoni thioredoxin glutathione reductase; purified TGR, DTNB reduction, TNB absorbance 405 nm; Potency, µM (top dose mostly 114 µM), without a hit: at the top dose activity change, negative = inhibition, most hits filed as inhibitors; AID 485364; 3% of 360,000 active; further: potency means the concentration at half of the fitted maximal effect; nearly all actives have a fitted effect of over 60% in size
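Kinetic colorimetric format: TGR-catalysed, NADPH-driven DTNB reduction monitored via TNB absorbance. Enzyme dispensed at 20 nM; compound exposure 15 min at room temperature before reaction start.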
HCMV antiviral = inhibitors of human cytomegalovirus; HFF cells, HCMV-luciferase reporter, 72 h; hits give low values; activity change, negative = inhibition, % at 57.5 µM; 4.5% of 410,000 active; in the data active means activity change below about -60%; inconclusive means no clear call, values can overlap the other calls; inactive means above about -39%
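Human foreskin fibroblasts infected with luciferase-reporter HCMV at MOI 1 PFU/cell, compounds at two doses. Luciferase measured 72 h post infection; normalized to buffer-only basal and Salinomycin (10uM) controls.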
FMDV antiviral = blocks foot and mouth disease virus | FMDV antiviral cell-based qHTS | Potency, µM (series often up to 57.9 µM), without a hit: top-dose activity change, negative = inhibition, hits mostly inhibitors | 1.2% of 410,000 active | AID 1159524; calls by dose curve; tested in HEK293T cells; further: read-out not given here; potency means the concentration at half of the fitted maximal effect; nearly all actives have a fitted effect of over 45% in size
TbPYK inhibitor = inhibitors of Trypanosoma brucei pyruvate kinase | Q57TT1 | TbPYK enzyme, Kinase-Glo Plus ATP luminescence, 45 min | Potency, µM (series often up to 76.8 µM), for inactives: top-dose activity, negative = inhibition, hits mostly inhibitors | 0.12% of 410,000 active | AID 624173; further: potency means the concentration at half of the fitted maximal effect; nearly all actives have a fitted effect of over 50% in size
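Readout: single end-point luminescence (Kinase-Glo Plus, 10 min). Reaction conditions were TbPYK/substrate plus 130 uM ADP, 45 min at RT, pH 7.2 TEA buffer. No-enzyme wells served as controls, and data were normalized before concentration-response fitting.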
RE007 growth inh = less growth of the S. pombe RE007 Vpr strain; S. pombe RE007 Vpr strain, BacTiter-Glo ATP luminescence, 24 h; Potency, µM (highest dose often 92.2 µM), for the others: top-dose activity change, negative = less growth, hits mostly inhibitors; 0.21% of 360,000 active; active means well fitted falling curve with a large enough effect; inconclusive means small, poorly fitted or top-dose-only effect; inactive means no such curve, though single readings can be large or run the other way; further: potency means the concentration at half of the fitted maximal effect; nearly all actives have a fitted effect of over 50% in size
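Fission yeast strain RE007, carrying one chromosomally integrated HIV-1 vpr copy, was seeded at OD 0.01 in PMG+AL medium with 23 nL pinned compound. After 24 h at 30 °C and 99% humidity, viability was read by BacTiter-Glo luminescence.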
* = called active by the depositor; u = inconclusive; x = no result given; [ ] = dose if it differs, or a comment. Unless noted, the call rests on the fitted dose curve; in most records, active means well fitted curve in the direction sought with a large enough effect; inconclusive means small, poorly fitted or top-dose-only effect, or another doubt; inactive means no such curve, though single readings can be large; an effect the other way counts as inactive or inconclusive. On the % scale 0 is the no-effect control and ±100 the full control effect.

SMILES	Giardia FBPA inh	Sm TGR block	HCMV antiviral	FMDV antiviral	TbPYK inhibitor	RE007 growth inh
CCCCCCN(C(=O)CCCCCN1C(=O)NC(c2ccc(C(C)(C)C)cc2)C(C(=O)OCc2ccccc2)=C1C)C(C(=O)NCCCC)c1ccc(OCC(=O)OC)c(C(=O)OC)c1 (stereo unspecified)	1.8%	1.3%	x	x	x	x
CCCSc1ccc(C(=O)Nc2ccc(F)cc2F)cn1	2.6%	1.0%	-62.2*	17.8%	-1.0%	-18.0%
Nc1ccn([C@@H]2O[C@H](CO)[C@@H](O)[C@H]2O)c(=O)n1	9.4%	x	40.1	-13.3%	4.4%	-8.5%
Clc1ccc(CN=C(Nc2ccccc2)NC2CCCCC2)cc1	1.5%	0.3%	-77.3*	-23.5%	1.4%	-9.8%
O=c1c2ccccc2nc2n1CCCS2	0.8%	6.2%	8.7	x	-7.6%	1.1%
COc1cc(-c2ccc(NC(=O)NC3CC3)c(OC)c2)ccc1NC(=O)NC1CC1	4.6%	-5.2%	-77.3*	x	x	x
COC1=C(OC)C(=O)C(CC=C(C)CCC=C(C)CCC=C(C)CCC=C(C)CCC=C(C)CCC=C(C)CCC=C(C)CCC=C(C)CCC=C(C)CCC=C(C)C)=C(C)C1=O	x	x	x	x	-0.1%	x
O=C(Cn1nc(-c2ccccc2)c2c(c1=O)CCCC2)Nc1ccc(F)c(Cl)c1	x	-0.4%	-6.6	-10.6%	7.4%	x
Fc1cccc(Cc2c(-c3ccco3)nc3ccc(Cl)cn23)c1	x	x	x	u	u	-8.2%
COc1cc(OC)c(OC)cc1CN1CCc2nc(N3CCN(C)CC3)ncc2C1	x	39.8µM*	0.5	-18.3%	-4.9%	x
O=C(c1ccc(S(=O)(=O)c2cccc(Cl)c2)c([N+](=O)[O-])c1)N1CCN(Cc2ccccc2)CC1	-4.7%	-24.4%	-36.0	11.2µM*	1.3%	7.2%
Cc1cccc(C(=O)NC(C)C(c2cccs2)N2CCOCC2)c1 (stereo unspecified)	6.4%	0.9%	0.0	-17.1%	-0.1%	-4.4%
NCCCn1c(C(=O)c2cc(Cl)c(N)c(Cl)c2)c2ccccc2[n+]1[O-]	x	35.5µM*	69.5	0.2%	-3.3%	-12.3%
CN(C(=S)NC(=O)/C=C/c1ccc(F)cc1)C1CCCCC1	4.3%	-8.8%	-76.3*	7.5%	-11.8%	-4.2%
CCn1c(=O)n(CC2CCC(C(=O)NC(C)C)CC2)c(=O)c2sccc21 (stereo unspecified)	x	u	2.4	-5.4%	-7.2%	x
O=C(CCC(=O)OCC(=O)c1ccc([N+](=O)[O-])cc1)NC1CCCCC1	2.8%	-13.7%	-37.9	2.1%	-5.1%	-8.7%
c1ccc(-c2ccccc2OCCN2CCCC2)cc1	u	-3.0%	6.5	-2.1%	0.4%	1.4%
CCOC(=O)c1c(C)[nH]c(CCC(=O)NCCCN2CCN(c3cc(Cl)ccc3C)CC2)c1C	x	-11.0%	-96.6*	u	-1.1%	x
C[C@@H](CC(=O)O)[C@@H](N)C(=O)O	-3.8%	x	x	-9.7%	x	x
CCC1=Nc2cc(C(=O)NCCCOC)ccc2Sc2ccccc21	9.2%	0.0%	-75.9*	-2.4%	6.4%	20.2%
NS(=O)(=O)c1ccc(N=Nc2c[nH]c(=O)c(O)c2)cc1	7.06µM*	8.91µM*	-19.1	-8.1%	u	-20.3%
O=C(NCc1nnc(SCC(=O)N2CCCCC2)o1)c1ccc(F)cc1	x	4.5%	-84.9*	0.7%	-11.6%	-1.8%
COCCNC(=O)C1(C)CCN(C(=O)c2cc(-c3cccs3)oc2C)C1 (stereo unspecified)	x	x	-20.9	x	x	x
COc1ccc(C(=O)N(C)Cc2ccc(C)o2)cc1OC1CCN(C(C)=O)CC1	-2.8%	25.1µM*	13.9	17.6%	-6.7%	6.7%
Cn1c(=O)c2c(nc(NCc3ccccc3)n2Cc2ccc(Cl)c(Cl)c2)n(C)c1=O	x	10.2%	-75.5*	u	-3.0%	x
SMILES	Giardia FBPA inh	Sm TGR block	HCMV antiviral	FMDV antiviral	TbPYK inhibitor	RE007 growth inh
FC(F)(F)c1cnc(-c2cc3c(c(OCC4CCCO4)c2)OCCN(Cc2cccn2-c2nccs2)C3)c(Cl)c1 (stereo unspecified)	x	x	x	-10.0%	x	x
CC1(C)OC(=O)C(=NNc2ccccc2C(=O)O)C(=O)O1	-20.7%	2.7%	-6.9	-18.9%	5.5%	7.7%
Cc1ccc(-n2ncc3c2CCCC3NC(=O)CCCN2CCCC2=O)cc1C (stereo unspecified)	-0.7%	0.0%	-7.3	0.0%	2.9%	-9.2%
N=c1ccn2c(n1)OC1C(O)C(CO)OC12 (stereo unspecified)	-6.1%	-19.6%	-99.7*	2.9%	-2.0%	x
O=C(Nc1ccc2nc(SCC(=O)N3CCOCC3)sc2c1)c1ccccc1Cl	x	-8.1%	-83.4*	u	0.0%	x
Cc1oc(-c2nc3ccccc3n2C)cc1C(=O)c1ccccc1	-27.1%	25.1µM*	16.4	-62.4%	31.6µM*	u
CC1CCOC(=O)C=CC=CC(=O)OC2CC3OC4C5OC5(C)C(O)CC4(COC(=O)C1O)C2(C)C31CO1 (stereo unspecified)	x	x	-97.5*	x	-2.4%	-19.3%
Cn1c(=O)c(-c2ccc(F)cc2)nc2cnc(OCc3ccccc3)nc21	4.6%	x	x	-2.6%	x	x
O=c1c2ccccc2nc2n1CCN2Cc1ccc(Cl)cc1	-2.9%	-3.3%	-88.4*	x	2.1%	16.6%
COc1ccc2[nH]c3c(NCc4ccco4)ncnc3c2c1	-1.4%	4.5%	x	-2.6%	2.0%	-4.8%
NC(=NCc1ccc(Cl)c(Cl)c1)NC(=O)c1nc(Cl)c(N)nc1N	-5.9%	x	x	x	x	x
CCOC(=O)c1c(Nc2ccc(O)cc2)nnc(-c2ccccc2)c1-c1ccccc1	x	44.7µM*	-37.8	0.0%	4.0%	x
COc1ccc(OC)c(N(CC(=O)NCC2CCCO2)S(=O)(=O)c2ccccc2)c1 (stereo unspecified)	-2.8%	-20.2%	-63.0*	20.6%	1.0%	-8.1%
COC(=O)C(C(=O)OC)[C@@H]1O[C@@]23COC=C[C@]2(C)[C@H]3c2ccccc21	-0.4%	x	x	x	x	x
COc1cccc(CN(C)CC(=O)Nc2ccccc2C(C)C)c1	u	7.5%	-64.7*	u	-13.1%	-13.7%
O=C(Nc1cccc(Cl)c1)Nc1cccc(Cl)c1	-7.1%	-8.1%	u	-0.7%	-1.5%	3.4%
Cc1ccc(C2C=C(c3ccccc3OC(F)F)Nc3ncnn32)cc1 (stereo unspecified)	0.1%	u	-20.1	-17.7%	7.1%	13.0%
O=C(NCc1ccccc1)C(=O)NCC(c1ccco1)S(=O)(=O)c1ccccc1 (stereo unspecified)	x	u	30.7	0.0%	-13.5%	x
COc1cccc([C@@H]2Oc3ccc(Br)cc3C(=O)[C@H]2OC(=O)Nc2ccc(OC(F)F)cc2)c1	-4.1%	x	x	x	x	x
O=C(O)C1CCCN(S(=O)(=O)c2ccc(Br)s2)C1 (stereo unspecified)	11.4%	-5.3%	-62.1*	-9.8%	0.6%	-7.5%
COc1ccc(-n2c(Cc3ccccc3)nnc2SCc2nc(-c3cccs3)no2)cc1	x	0.6%	-2.2	-11.0%	-2.8%	x
